Measurements: ChEMBL document CHEMBL1961873, “Compounds: GSK PKIS; Assays: Nanosyn kinase panel” (2012)

Assays:
[1] = biological target: Sphingosine kinase 1 (Homo sapiens) (UniProt Q9NYA1); conditions: at 1 µM;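 further: mean SPHK1 inhibition value reported from the GSK PKIS kinase panel screen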
[2] = biological target: T1, Sphingosine kinase 2 (Homo sapiens) (UniProt Q9NRA0); conditions: at 0.1 µM
T1 sequence (whole entry): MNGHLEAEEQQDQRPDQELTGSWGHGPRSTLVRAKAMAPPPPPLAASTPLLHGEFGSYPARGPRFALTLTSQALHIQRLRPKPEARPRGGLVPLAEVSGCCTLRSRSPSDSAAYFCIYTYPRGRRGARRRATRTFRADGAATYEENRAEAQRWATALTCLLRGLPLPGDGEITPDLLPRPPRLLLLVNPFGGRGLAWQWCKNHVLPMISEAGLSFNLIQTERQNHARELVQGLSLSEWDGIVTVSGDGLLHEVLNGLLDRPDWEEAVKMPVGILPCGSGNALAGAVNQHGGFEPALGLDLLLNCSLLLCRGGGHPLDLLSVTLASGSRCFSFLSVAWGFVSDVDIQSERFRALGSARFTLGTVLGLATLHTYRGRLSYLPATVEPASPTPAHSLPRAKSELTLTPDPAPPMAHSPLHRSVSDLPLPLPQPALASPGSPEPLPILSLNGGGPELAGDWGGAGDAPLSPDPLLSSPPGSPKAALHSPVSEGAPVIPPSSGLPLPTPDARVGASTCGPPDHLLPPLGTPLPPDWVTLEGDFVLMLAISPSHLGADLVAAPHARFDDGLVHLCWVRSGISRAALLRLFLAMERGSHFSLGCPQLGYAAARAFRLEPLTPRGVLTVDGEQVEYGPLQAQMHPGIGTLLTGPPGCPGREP

[3] = biological target: T1, Sphingosine kinase 2 (Homo sapiens); conditions: at 1 µM
[4] = biological target: Casein kinase II subunit alpha (Homo sapiens) (UniProt P68400); conditions: at 0.1 µM
[5] = biological target: Casein kinase II subunit alpha (Homo sapiens) (UniProt P68400); conditions: at 1 µM
[6] = biological target: T2, Inhibitor of nuclear factor kappa-B kinase subunit alpha (Homo sapiens) (UniProt O15111); conditions: at 0.1 µM
T2 sequence (whole entry): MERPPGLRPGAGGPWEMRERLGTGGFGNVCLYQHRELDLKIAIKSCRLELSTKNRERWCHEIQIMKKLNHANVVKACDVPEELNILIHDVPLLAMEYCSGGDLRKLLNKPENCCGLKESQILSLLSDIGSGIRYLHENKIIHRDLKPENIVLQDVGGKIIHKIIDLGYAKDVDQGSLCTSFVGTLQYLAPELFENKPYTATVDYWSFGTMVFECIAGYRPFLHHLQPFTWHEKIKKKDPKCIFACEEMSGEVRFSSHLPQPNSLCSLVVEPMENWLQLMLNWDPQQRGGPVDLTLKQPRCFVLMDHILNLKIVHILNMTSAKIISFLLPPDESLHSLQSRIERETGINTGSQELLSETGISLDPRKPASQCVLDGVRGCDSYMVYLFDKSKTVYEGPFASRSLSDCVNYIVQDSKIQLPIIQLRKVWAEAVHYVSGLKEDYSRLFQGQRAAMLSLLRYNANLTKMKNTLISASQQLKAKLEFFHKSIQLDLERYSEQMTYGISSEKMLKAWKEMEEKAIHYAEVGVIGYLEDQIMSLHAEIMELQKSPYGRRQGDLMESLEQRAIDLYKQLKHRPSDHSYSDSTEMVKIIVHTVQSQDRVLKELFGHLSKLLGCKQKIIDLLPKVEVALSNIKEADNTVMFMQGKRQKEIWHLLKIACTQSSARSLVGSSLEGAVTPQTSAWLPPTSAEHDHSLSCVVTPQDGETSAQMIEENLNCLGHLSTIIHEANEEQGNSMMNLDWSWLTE

[7] = biological target: T2, Inhibitor of nuclear factor kappa-B kinase subunit alpha (Homo sapiens); conditions: at 1 µM
[8] = biological target: T3, Inhibitor of nuclear factor kappa-B kinase subunit beta (Homo sapiens) (UniProt O14920); conditions: at 0.1 µM
T3 sequence (whole entry): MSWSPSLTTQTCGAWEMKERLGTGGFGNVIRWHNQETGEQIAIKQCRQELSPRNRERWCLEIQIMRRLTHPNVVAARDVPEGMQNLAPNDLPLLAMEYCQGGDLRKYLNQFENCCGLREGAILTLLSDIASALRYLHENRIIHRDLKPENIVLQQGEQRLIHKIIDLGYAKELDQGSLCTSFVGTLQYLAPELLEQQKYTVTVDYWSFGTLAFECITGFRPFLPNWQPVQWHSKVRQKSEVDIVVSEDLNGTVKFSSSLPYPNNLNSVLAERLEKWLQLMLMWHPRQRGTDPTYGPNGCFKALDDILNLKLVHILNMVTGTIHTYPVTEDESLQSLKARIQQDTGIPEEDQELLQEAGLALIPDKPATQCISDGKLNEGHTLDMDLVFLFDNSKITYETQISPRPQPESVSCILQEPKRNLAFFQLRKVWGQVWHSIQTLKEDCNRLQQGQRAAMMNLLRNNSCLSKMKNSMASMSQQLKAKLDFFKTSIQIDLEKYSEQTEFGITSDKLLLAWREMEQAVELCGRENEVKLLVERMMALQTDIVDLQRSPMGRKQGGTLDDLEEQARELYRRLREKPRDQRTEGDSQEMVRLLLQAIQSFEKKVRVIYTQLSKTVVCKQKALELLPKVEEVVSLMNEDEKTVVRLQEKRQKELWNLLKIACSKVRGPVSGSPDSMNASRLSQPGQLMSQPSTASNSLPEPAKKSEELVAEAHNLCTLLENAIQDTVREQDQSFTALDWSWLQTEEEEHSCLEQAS

[9] = biological target: T3, Inhibitor of nuclear factor kappa-B kinase subunit beta (Homo sapiens); conditions: at 1 µM
[10] = biological target: T4, Inhibitor of nuclear factor kappa-B kinase subunit epsilon (Homo sapiens) (UniProt Q14164); conditions: at 0.1 µM;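 further: mean inhibition of IKKε reported, from the GSK PKIS dataset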
T4 sequence (whole entry): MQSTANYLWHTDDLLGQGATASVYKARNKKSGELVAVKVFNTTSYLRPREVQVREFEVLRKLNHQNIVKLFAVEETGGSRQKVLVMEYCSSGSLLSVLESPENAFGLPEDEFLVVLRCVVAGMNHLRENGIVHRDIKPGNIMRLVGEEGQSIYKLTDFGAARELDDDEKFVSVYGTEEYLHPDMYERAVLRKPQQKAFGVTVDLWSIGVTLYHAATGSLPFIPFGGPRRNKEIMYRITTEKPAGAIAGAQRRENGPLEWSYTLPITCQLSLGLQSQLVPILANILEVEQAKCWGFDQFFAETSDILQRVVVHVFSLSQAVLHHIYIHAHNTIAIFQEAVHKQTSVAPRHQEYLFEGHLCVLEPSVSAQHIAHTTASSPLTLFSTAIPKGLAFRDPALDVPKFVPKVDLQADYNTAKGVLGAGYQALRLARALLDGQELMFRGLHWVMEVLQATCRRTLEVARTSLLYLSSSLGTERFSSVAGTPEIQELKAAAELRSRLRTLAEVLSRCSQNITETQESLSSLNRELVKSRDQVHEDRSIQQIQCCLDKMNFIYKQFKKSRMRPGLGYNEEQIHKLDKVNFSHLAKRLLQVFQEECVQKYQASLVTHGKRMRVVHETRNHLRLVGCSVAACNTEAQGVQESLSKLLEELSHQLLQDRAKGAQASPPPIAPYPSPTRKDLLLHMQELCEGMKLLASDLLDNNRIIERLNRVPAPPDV

Sphingosine kinase 1 (Homo sapiens), sequence (Q9NYA1 whole entry): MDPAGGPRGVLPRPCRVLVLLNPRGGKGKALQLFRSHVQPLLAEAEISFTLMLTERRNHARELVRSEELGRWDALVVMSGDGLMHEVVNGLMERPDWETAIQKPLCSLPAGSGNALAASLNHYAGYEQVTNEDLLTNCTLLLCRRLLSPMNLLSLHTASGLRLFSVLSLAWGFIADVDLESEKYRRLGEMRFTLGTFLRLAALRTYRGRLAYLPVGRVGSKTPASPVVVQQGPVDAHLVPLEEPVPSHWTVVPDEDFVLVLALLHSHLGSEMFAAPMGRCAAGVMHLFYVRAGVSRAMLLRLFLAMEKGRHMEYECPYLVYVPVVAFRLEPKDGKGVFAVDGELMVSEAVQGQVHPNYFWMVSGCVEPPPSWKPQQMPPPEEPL
Casein kinase II subunit alpha (Homo sapiens), sequence (P68400 whole entry, looked up): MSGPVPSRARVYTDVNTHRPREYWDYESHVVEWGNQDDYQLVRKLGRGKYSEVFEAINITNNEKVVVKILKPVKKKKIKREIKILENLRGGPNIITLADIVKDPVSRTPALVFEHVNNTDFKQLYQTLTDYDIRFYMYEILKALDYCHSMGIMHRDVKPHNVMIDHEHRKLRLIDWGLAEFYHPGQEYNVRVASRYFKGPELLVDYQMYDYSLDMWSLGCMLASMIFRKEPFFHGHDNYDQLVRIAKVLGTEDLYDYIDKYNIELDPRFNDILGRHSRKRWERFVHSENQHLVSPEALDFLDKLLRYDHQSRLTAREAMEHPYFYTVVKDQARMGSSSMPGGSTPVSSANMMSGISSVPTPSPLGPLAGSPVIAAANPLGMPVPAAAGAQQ

Row | Structure (SMILES) | inhibition [1] [%] | inhibition [2] [%] | inhibition [3] [%] | inhibition [4] [%] | inhibition [5] [%] | inhibition [6] [%] | inhibition [7] [%] | inhibition [8] [%] | inhibition [9] [%] | inhibition [10] [%]
1 | CCn1c(-c2nonc2N)nc2c(C#CC(C)(C)O)ncc(OCC3CCNCC3)c21 | 0.24 | 1.73 | -2.73 | 4.56 | 12.8 | 7.05 | 7.37 | 4.88 | 4.77 | 90.3
2 | CCn1c(-c2nonc2N)nc2c(C#CCN)ncc(OCCCN)c21 | -2.44 | 0.6 | -1.33 | -1.18 | 10.1 | -6.76 | -0.57 | -4.65 | 0.63 | 0.53
3 | COc1cccc(-n2ncc3c(N/N=C/c4ccncc4)ncnc32)c1 | -2.79 | -0.91 | -0.32 | 18.2 | 59.7 | 1.55 | 1.71 | 4.82 | 4.07 | 5.23
4 | Cc1cc(-c2ccco2)cc(C)c1/C=C/c1cncc(-c2nn[nH]n2)c1 | -1.08 | -0.36 | 1.61 | 1.49 | 3.8 | -1.31 | 2.26 | 3.61 | 2.75 | 4.22
5 | COc1cc2c(cc1Nc1nc(Nc3ccsc3C(N)=O)c3cc[nH]c3n1)N(C(=O)CN(C)C)CCC2 | 0.45 | 4.92 | -0.26 | 8.25 | 37.7 | -7.1 | -1.3 | 2.95 | -1.2 | -5.2
6 | Fc1ccc(-c2ncn(C3CCNCC3)c2-c2ccnc(Oc3ccccc3)n2)cc1 | -1.73 | 1.51 | 1.09 | 6.73 | 1.68 | -3.14 | 1.08 | 4.13 | 3.12 | 2.6
7 | NC(=O)c1sc(-n2cnc3cc(C(F)(F)F)ccc32)cc1OCc1ccccc1Br | 0.07 | -0.95 | 0 | -1.01 | 2.21 | 2.77 | 2.85 | 3.87 | 2.52 | 3.08
8 | COc1cc(C=NNc2ncnc3c2cnn3Cc2ccccc2)ccc1O | -3.17 | 2.14 | 0.11 | -0.94 | 13.8 | -2.85 | -2.41 | -2.63 | -2.75 | -4.31
9 | CCn1c(-c2nonc2N)nc2c(C#CC(C)(C)O)nc(O[C@@H](CN)c3ccccc3)cc21 | -0.99 | -0.06 | -0.62 | -0.87 | 3.9 | -6.57 | -2.27 | -1.36 | -3.23 | 88.3
10 | COc1cccc(COc2cc(-n3cnc4ccccc43)sc2C(N)=O)c1 | -1.55 | -0.24 | -0.85 | 11.6 | -0.53 | 9.44 | 7.88 | -0.21 | -0.64 | -2.28
11 | NS(=O)(=O)c1ccc(-c2ccc3c(NC(=O)C4CC4)n[nH]c3c2)cc1 | -1.21 | 0.08 | -0.22 | 1.12 | 1.51 | 2.81 | 3 | 3.94 | 3.28 | -0.78
12 | NS(=O)(=O)c1ccc(N/C=C2\C(=O)Nc3ccc4ncsc4c32)cc1 | 0.02 | -1.02 | -0.93 | 7.56 | 28 | 2.29 | 14.3 | 8.87 | 13.1 | 13.3
13 | CCn1c(-c2nonc2N)nc2c(C#CC(C)(C)O)ncc(OC[C@@H]3CCCN3)c21 | 1.85 | 1.65 | 0 | 13.9 | -1.67 | 7.49 | -0.05 | 4.75 | 4.4 | 89.6
14 | Nc1nonc1-c1nc2cnccc2n1C1CCCCC1 | 0.54 | 1.2 | 0.21 | -0.44 | 4.16 | -6.64 | -2.66 | -2.5 | -5.78 | -0.73
